Here are results for 68 compounds from PubChem BioAssay AID1645855 (Buhrlage Lab, Dana-Farber Cancer Institute and Novartis …, 2021).

SMILES strings stand for the structures. Hit rate of the full screen: of about 47,000 compounds, about 3,100 (6.6%) were called active. This is one part of a sample in which actives are shown more often than they occur. A number with no mark means an inactive call. Cut-off read from the data, not from the text of the source: active = inhibition above about 30%; inactive = the rest.

This experiment deals with Ubiquitin carboxyl-terminal hydrolase 17-like protein 5 (Homo sapiens) (UniProt A8MUK1). Briefly: blocks human USP17 ubiquitin-rhodamine cleavage (AID 1645855). The note with it: purified USP17, Ub-rhodamine cleavage fluorescence, 3 h; at 50 µM; hits give high values.
Ubiquitin carboxyl-terminal hydrolase 17-like protein 5 (Homo sapiens), sequence (A8MUK1 whole entry, looked up): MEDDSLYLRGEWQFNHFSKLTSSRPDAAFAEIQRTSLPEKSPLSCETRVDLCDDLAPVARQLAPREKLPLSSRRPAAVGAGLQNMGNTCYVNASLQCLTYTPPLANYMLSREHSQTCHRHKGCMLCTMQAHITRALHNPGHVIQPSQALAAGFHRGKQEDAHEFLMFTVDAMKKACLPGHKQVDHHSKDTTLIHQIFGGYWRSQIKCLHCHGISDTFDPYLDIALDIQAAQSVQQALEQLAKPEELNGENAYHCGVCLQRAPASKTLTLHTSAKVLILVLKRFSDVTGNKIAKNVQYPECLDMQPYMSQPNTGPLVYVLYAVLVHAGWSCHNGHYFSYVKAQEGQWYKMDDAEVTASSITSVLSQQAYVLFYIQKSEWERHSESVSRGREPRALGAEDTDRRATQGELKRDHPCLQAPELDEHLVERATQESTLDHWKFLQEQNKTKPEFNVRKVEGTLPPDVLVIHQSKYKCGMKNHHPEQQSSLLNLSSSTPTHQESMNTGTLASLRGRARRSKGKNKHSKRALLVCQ
In the case of `Cc1nc(CCN2CCN(Cc3ccccc3)CCC2=O)no1`, the inhibition is 9.08%.
For the compound `CCN1CCN(c2nc3c(c(=O)[nH]c(=O)n3C)n2CC(O)c2ccccc2)CC1` (stereo not drawn), the inhibition is -4.6%.
Regarding `Cc1ccc(C)c(S(=O)(=O)Nc2ccc(C(=O)NCc3ccc(F)cc3)cc2)c1`, the inhibition is -4.3%.
With `Cc1cc(N)nc2c1c(C)nn2-c1ncc(C(F)(F)F)cc1Cl`, the inhibition is -15.8%.
Turning to `COCCCNC(=O)[C@H](Cc1ccccc1)NC(=O)N1CCn2c1nc1ccccc12`, the inhibition is -0.405%.
With `Cc1ccc(CSc2nnc(/C=C/c3ccccc3)o2)cc1` the figure was 39.9% (active).
The value for `CCc1cccc(C)c1NC(=O)C1=Cc2cc(OC)ccc2OC1` was -6.4%; that for `CC(C)c1noc(-c2ccc(OCC(=O)Nc3ccccc3Br)cc2)n1` was -2.89%.
With `CC(C)NC(=O)[C@H](C)NC(=O)N1CCn2c1nc1ccccc12` the figure was -12.1%.
On to `CC(C)Cc1nc2sc3c(NCc4ccco4)ncnc3c2c2c1CCC2`, for which the inhibition was 43.3% (active).
With `O=C(C1CC1)N1CCc2cc(S(=O)(=O)NCCCN3CCN(Cc4ccccc4)CC3)ccc21` the figure was -6.1%.
The value for `Clc1ccccc1SCc1nc2ccccc2[nH]1` was 6.98%; that for `Cc1cc(C)n(Cc2c(C(=O)NCc3ccc(F)cc3)noc2C)n1` was -5.62%; that for `COc1ccc(CCNC(=O)CCCn2c(=O)c3ccccc3n(CC(=O)OCc3ccccc3)c2=O)cc1OC` was 40.5% (active).
With `O=C(Nc1ccc(Cl)c(S(=O)(=O)N2CCOCC2)c1)c1cc(-c2ccccc2Cl)nc2ccccc12` the figure was -12.8%; with `CCCc1cc(=O)oc2cc(OC(=O)C3CCN(C(=O)c4ccc(Cl)cc4)CC3)ccc12`, 10.2%.
For `O=c1c2[nH]c3ccc(F)cc3c2ncn1CCN1CCCC1`, the inhibition was 6.33%.
As to `Cc1ccc(NCc2cc3c(C)nn(-c4ccccc4)c3[nH]c2=O)cc1C`, the inhibition is -32.1%.
With `Cc1ccc(CNC(=O)CC(c2ccccc2)c2ccccc2)cc1` the figure was 24.3%; with `Cc1cc(C)n(-c2ccc(C(=O)Nc3ccccc3C(C)C)nn2)n1`, 29.7%.
On to `COc1cccc(-c2ocnc2C(=O)NCc2ccc(OC)c(OC)c2)c1`, for which the inhibition was -10.8%.
The value for `Cc1ccc2occ(CC(=O)Nc3sc4c(c3C(=O)NCc3cccnc3)CCCC4)c2c1` was 33.6% (active).
Take `Cc1ccc(-c2nc3c4c(C)c(C)n(-c5cccnc5)c4ncn3n2)cc1`: the inhibition was 17%.
The value for `COc1ccc(CCC(=O)Nc2ccc3nc(N4CCOCC4)cc(C)c3c2)cc1` was 33.3% (active).
Regarding `O=C(O)C1CCCN1C(=O)C1CCN(S(=O)(=O)c2ccccc2)CC1` (stereo not drawn), the inhibition is 0.0755%.
The value for `Cc1cnc2nc3c(cc2c1)CN(S(=O)(=O)c1cccc2cccnc12)CC3` was -136%.
The value for `O=C1CN(C(=O)c2cccc3ccccc23)C(c2ccc(F)cc2)c2cc(Br)ccc2N1` (stereo not drawn) was 2.94%.
`CN1CCCN(c2nc(-c3cccnc3)nc3ccccc23)CC1`: the inhibition was -19%.
As for `Cc1ccc(S(=O)(=O)Nc2nc3ccccc3n3nnnc23)cc1`, the inhibition is -34.7%.
The value for `O=C(NCC1CC1)[C@H]1C[C@@H]2CN(S(=O)(=O)c3ccccc3)C[C@H]1O2` was -13.7%; that for `O=C(COc1ccc2oc3c(c2c1)CCCC3)Nc1ccccn1` was 70.8% (active).
Turning to `COc1ccc(-c2cnc(SCCNC(=O)c3cccc(F)c3)[nH]2)cc1`, the inhibition is -3.6%.
The value for `CC/C=C\[C@@H]1O[C@H]1C1=C(C)C(=O)C2(O1)C(=O)NC(OC)(C(=O)c1ccccc1)C2O` (stereo partly drawn) was -4.56%; that for `COc1cccc(-c2cn3c4c(=O)n(C)c(=O)n(C)c4nc3n2-c2ccc(OC)c(OC)c2)c1` was 20.6%.
With `CCOc1ccc(-c2noc(-c3nn(-c4cccc(OC)c4)ccc3=O)n2)cc1` the figure was 72.3% (active).
For `CC(C)=CCC(O)C1=CC(=O)c2c(O)ccc(O)c2C1=O` (stereo not drawn), the inhibition is 95.2% (active).
In the case of `CCCC(=O)Nc1nc2ccc(CCC(=O)NCc3ccc(F)cc3)cc2s1`, the inhibition was 65.3% (active).
On to `CC(C)(C)c1cc2n(n1)CCN(Cc1ccccc1C(F)(F)F)C2`, for which the inhibition was -4.87%.
For the compound `COc1ccc(-c2cc(C(=O)N3CCCC3c3cc(C)on3)no2)cc1` (stereo not drawn), the inhibition was 0.23%.
With `Cc1cc(O)c(=O)cc2c1C[C@H]1CC(C)(C)/C=C/C[C@@]3(C)Oc4cc(=O)c(O)cc(C)c4C[C@@H]3C[C@H](O)[C@]1(C)O2` the figure was 40.2% (active); with `O=c1oc2cccnc2n1Cc1ccccc1F`, 13%.
Turning to `COc1ccc(OC)c(NC(=O)C(Cc2c[nH]c3ccccc23)N2CCS(=O)(=O)CC2)c1` (stereo not drawn), the inhibition was 3.96%.
With `CCCNC(=O)c1nn(-c2ccc(F)cc2)c2c1CCCCC2` the figure was 3.82%; with `COc1cccc(NC(=O)Cn2c(C)cc(C)c2-c2nc(C(C)C)no2)c1`, -2.06%.
With `O=C(NC1CC1)c1cccc(OCC2CCCN(C(=O)c3cc(F)ccc3F)C2)c1` (stereo not drawn), the inhibition is -3.72%.
With `Clc1cc2nc(N3CCN(c4ccccn4)CC3)c3nncn3c2cc1Cl` the figure was 31.5% (active); with `O=C(c1ccc(F)cc1)N1CCCC(c2nc(-c3ccccc3)no2)C1` (stereo not drawn), 11.7%.
The value for `O=C(c1ncccn1)N1CCCC1c1ncc(Cc2ccccc2Cl)o1` (stereo not drawn) was 0.408%.
Regarding `N#Cc1ccccc1Cn1c(=O)n(CCCC(=O)NCc2ccc(F)cc2)c(=O)c2ccccc21`, the inhibition is 30.8% (active).
As to `O=S(=O)(c1ccccc1F)N1CCCn2nnc(COCC3CC3)c2C1`, the inhibition was 0.743%.
The value for `COc1ccccc1OCCC(=O)Nc1cccc(S(=O)(=O)N(C)C)c1` was 9.63%.
Regarding `CN(CCc1ccccn1)C(=O)c1cc2c(=O)oc3ccccc3c2s1`, the inhibition was 14.5%.
The value for `Cc1cccc(OCCCC(=O)Nc2sc3c(c2C(N)=O)CCCC3)c1C` was -11%; that for `Cc1ccc(C(=O)N2CCCC(c3nnc(-c4ccccc4)o3)C2)cc1F` (stereo not drawn) was -2.67%; that for `COc1ccc(C(=O)Nc2cc(=O)[nH]c3nc(Cc4ccccc4)nn23)cc1` was -0.0855%.
On to `CCOc1ncccc1C(=O)NNC(=O)c1cn(-c2ccccc2)nc1-c1ccccc1`, for which the inhibition was 2.51%.
For the compound `Cc1nc(-c2ccc(C)c(S(=O)(=O)NCc3ccccc3Cl)c2)cs1`, the inhibition was 28%.
The value for `O=C(NC1CC1)C1CCN(c2ncccc2-c2nc(-c3ccccc3)no2)CC1` was 17.4%; that for `O=S(=O)(c1ccc(S(=O)(=O)N2CCN3CCCC3C2)cc1)N1CCOCC1` (stereo not drawn) was -8.52%; that for `COc1ccccc1CNC(=O)C1CCN(S(C)(=O)=O)c2ccccc2O1` (stereo not drawn) was 1.45%.
As for `O=C(Cc1nnc2c(-c3nc(C4CC4)no3)cccn12)Nc1ccccc1`, the inhibition is 69.9% (active).
With `Cc1noc(C)c1CC(=O)Nc1cccc(-c2nc3ccccc3[nH]2)c1`, the inhibition was 0.008%.
The value for `CCCCOc1ccc(-c2nnc(-c3ccccc3Br)s2)cc1` was 4.93%.
`CN1Cc2c(C(=O)NCC3CCCO3)ncn2-c2ccccc2S1(=O)=O` (stereo not drawn): the inhibition was -13.6%.
The value for `COc1ccc(NC(=O)CCN2C(=O)c3cccnc3Sc3ccccc32)cc1` was 0.608%; that for `Cc1ccc(S(=O)(=O)N2C(=O)CCC2C(=O)N2CCCC2)cc1C` (stereo not drawn) was -4.46%; that for `O=C1CNC(=O)N1CC(O)Cn1c2ccc(Br)cc2c2cc(Br)ccc21` (stereo not drawn) was 40.1% (active).
The value for `Cc1nn(-c2cccc(F)c2)c2c1C(C(=O)c1cc3ccccc3o1)CC(=O)N2` (stereo not drawn) was 2.88%.
